Shown are actives, neighbours in structure and some others; about 1.1% of the full set was active somewhere.
HDAC3 inh: inhibitors of human histone deacetylase 3; recombinant HDAC3, fluorogenic peptide/trypsin coupled, fluorescence; inhibition, % at 8.3 µM; hit rate 0.15% among 320,000; AID 2718; in the data active = inhibition above about 26%, passing the limit was not always enough
CASP6 VEID inh: caspase-6 (human) enzyme inhibition; P55212; purified caspase-6, Z-VEID-R110 cleavage fluorescence; inhibition, % at 12.5 µM; hit rate 0.53% among 350,000; AID 686996;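 active = mean inhibition across replicates at least about 35%, with every replicate also reaching that limit, limit read from the data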;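 note: 0% = median of neutral control wells and 100% = no fluorescence left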
Glyco luc inh: blocks N-linked glycosylation in D54 reporter cells; D54 ERlucT glycosylation luciferase reporter, 24 h; percent of 100 nM tunicamycin response; reporter increase, % at 12.5 µM; hit rate 0.23% among 360,000; AID 588692;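 active = mean luciferase reporter signal, scaled so untreated is 0 and the glycosylation-blocking control 100, at or above a set limit in every replicate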;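 note: luciferase carries N-glycosylation sites so blocking glycosylation raises the light; 0% = median of neutral control wells and 100% = median of 100 nM tunicamycin wells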
NSD2 HMT inh: blocks human histone methyltransferase NSD2 | inhibition, % at 12.5 µM | hit rate 0.54% among 310,000 | NSD2 peptide methylation, AlphaScreen, 120 min | AID 743445; in the data active = inhibition above about 50%
C-LANA FP: blocks KSHV LANA C-terminal domain binding to DNA | MBP-C-LANA/FAM-LBS DNA binding, fluorescence polarization | inhibition, % at 9 µM | hit rate 0.078% among 340,000;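 active = highest replicate inhibition at or above 60% at 9 µM, even if other replicates fall short; inactive = all replicates below 60% inhibition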;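 note: 0% = neutral control wells and 100% = 4 µM acridine orange control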
Keap1-Nrf2 PPI: Keap1-Nrf2 (human) interaction inhibition. Keap1 Kelch-Nrf2 peptide fluorescence polarization, 1536-well. inhibition, % at 9.4 µM. hit rate 0.15% among 340,000; in the data active = inhibition above about 12%;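 note: human Keap1 Kelch domain with fluorescein labeled Nrf2 9mer peptide probe; 0% = neutral control wells and 100% = peptide positive control; higher means more block of Keap1 binding to Nrf2 peptide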
The depositor's hits bear a star; i = inactive; / = not tested or not shown; ! = repeats disagree.

SMILES	HDAC3 inh	CASP6 VEID inh	Glyco luc inh	NSD2 HMT inh	C-LANA FP	Keap1-Nrf2 PPI
COC(=O)[C@H]1[C@H](CO)[C@H]2Cn3c(cccc3=O)[C@@H]1N2C(=O)C1CC1	/	-1	/	/	/	/
C=CCn1c(O)c(C(CC)=NC(C)c2ccccc2)c(=O)[nH]c1=O (stereo unspecified)	1	/	26*	0	0	-1
O=C1NC(=O)N(c2ccc3c(c2)OCO3)C(=O)/C1=C\c1ccc(-c2ccccc2C(=O)O)o1	3	43*	2	37	5	-4
CN(C)c1ccc(/C=C2/C(=O)NC(=O)N(Cc3ccco3)C2=O)cc1	1	81*	3	34	64	6
O=C(O)[C@@H]1[C@@H](CO)[C@@H]2Cn3c(ccc(-c4ccccc4)c3=O)[C@H]1N2CC1CCCCC1	/	-3	/	/	/	/
COC(=O)[C@@H]1[C@@H](CO)[C@@H]2Cn3c(ccc(C4=CCCC4)c3=O)[C@H]1N2Cc1ccccn1	/	-1	/	/	/	/
COc1ccc(-c2ccc([C@H]3[C@H]4CN(C(=O)Cc5ccccc5)CCCCN4[C@H]3CO)cc2)cc1	/	-4	/	/	/	/
COc1ccc(C#Cc2ccc([C@H]3[C@@H](CO)N4CCCCN(C(=O)Cc5ccncc5)C[C@H]34)cc2)cc1	/	0	/	/	/	/
O=C1C(Cl)=CC(=Nc2ccc(O)cc2)C=C1Cl	7	40*	3	/	1	-1
CN(C)c1ccc(CN2CC=C(c3ccc(F)cc3)CC2)cc1	-2	/	7	51*	1	4
C[CH2][Hg][S]c1ccccc1C(=O)O	56*	49*	63*	/	0	i
ClCCOCCCl	2	1	85*	/	-1	0
COc1cc(/C=C/[N+](=O)[O-])ccc1O	-3	17	29*	/	2	-1
Oc1ccc2c3c1O[C@H]1[C@@H](O)CC[C@@]4(O)[C@@H](C2)N(CC2CCC2)CC[C@]314	-2	-4	0	/	2	1
CN(C)c1ccc(/C=C/c2cc[n+](C)c3ccccc23)cc1	/	-18	39*!	62*	-17	-3
CC(C)[C@@]1(NC(=O)[C@@H]2C[C@@H]3c4cccc5[nH]cc(c45)C[C@H]3N(C)C2)O[C@@]2(O)[C@@H]3CCCN3C(=O)[C@H](Cc3ccccc3)N2C1=O	0	5	0	/	0	0
COC(=O)[C@H]1[C@H](CO)[C@H]2Cn3c(ccc(C4=CCCCC4)c3=O)[C@@H]1N2Cc1cccnc1	/	-3	/	/	/	/
CC[n+]1c(-c2ccccc2)c2cc(N)ccc2c2ccc(N)cc21	/	99*	-14	178*	-2	0
COc1ccc(C=C2C(=O)NC(=S)NC2=O)cc1OC	/	26	2	3	-2	-4
Nc1nonc1C(=O)N/N=C/c1ccc([N+](=O)[O-])o1	4	/	30*	8	7	2
O=C1NC(=O)N(c2ccccc2)C(=O)/C1=C/c1ccc(Sc2ccccc2)o1	7	/	1	/	5	-10
CC1CCCN(c2ccc(C(=O)N3CCC4(CC3)OCCO4)cc2[N+](=O)[O-])C1 (stereo unspecified)	5	0	1	/	-1	-2
COc1cc(CN2CC=C(c3ccc(F)cc3)CC2)cc(OC)c1	5	-1	0	/	-1	5
COc1ccc(/C=C2/C(=O)N(Cc3ccco3)C(=O)N(C(C)C)C2=O)cc1	4	78*	0	/	24	-30
O=C(Cc1ccccn1)N1CC2(C1)[C@@H](c1ccccc1)[C@@H](CO)N2Cc1ccccn1	/	0	/	/	/	/
SMILES	HDAC3 inh	CASP6 VEID inh	Glyco luc inh	NSD2 HMT inh	C-LANA FP	Keap1-Nrf2 PPI
CCCN1[C@@H]2c3ccc(-c4cccc(OC)c4)c(=O)n3C[C@H]1[C@H](CO)[C@H]2C(=O)OC	/	0	/	/	/	/
C[C@H]1CN([C@@H](C)CO)C(=O)c2c(c3ccccc3n2C)-c2ccccc2CO[C@@H]1CN(C)C(=O)Oc1ccccc1	/	2	/	/	/	/
CCCN1[C@@H]2Cn3c(ccc(-c4cccc(C(=O)N(C)C)c4)c3=O)[C@H]1[C@@H](C(=O)OC)[C@@H]2CO	/	-1	/	/	/	/
O=C(O)[C@H]1[C@H](CO)[C@H]2Cn3c(ccc(-c4ccccc4F)c3=O)[C@@H]1N2C(=O)Nc1ccccc1	/	-3	/	/	/	/
O=C1NC(=O)N(c2ccccc2F)C(=O)/C1=C/c1ccc(Sc2nc3ccccc3[nH]2)o1	4	60*	2	87*	32	-62
COC(=O)[C@@H]1[C@@H](CO)[C@@H]2Cn3c(ccc(C4=CCCC4)c3=O)[C@H]1N2C(=O)CC1CC1	/	4	/	/	/	/
O=[As](O)(O)c1ccc(N=Nc2ccc(O)cc2)cc1	11	25	2	32	1	-3
CC(C)CC#Cc1ccc([C@@H]2[C@H](CO)N3CCCCN(C(=O)Cc4ccccn4)C[C@@H]23)cc1	/	-6	/	/	/	/
CCOC(=O)C1CCCN(c2ccc([N+](=O)[O-])c3nonc23)C1 (stereo unspecified)	/	-103	2	/	90*	-11
CC(C)C[C@H]1C(=O)N2CCCC2[C@]2(O)O[C@](NC(=O)[C@@H]3C=C4c5cccc6[nH]cc(c56)CC4N(C)C3)(C(C)C)C(=O)N12 (stereo partly specified)	-6	/	0	/	24	16*
CC(C)[C@H]1C(=O)N2CCC[C@H]2[C@]2(O)O[C@](NC(=O)[C@@H]3C=C4c5cccc6[nH]cc(c56)C[C@H]4N(C)C3)(C(C)C)C(=O)N12	0	/	4	/	28	15*
CCOc1ccccc1-n1c(O)c(C=Nc2ccc(N(CC)CC)cc2)c(=O)[nH]c1=O	3	/	29*	-3	9	-3
CN(C)[C@@H]1C(=O)C(C(N)=O)=C(O)[C@@]2(O)C(=O)C3=C(O)c4c(O)cccc4[C@@](C)(O)C3C[C@@H]12 (stereo partly specified)	-3	55*	1	/	34	-3
O=C(O)[C@@H]1[C@@H](CO)[C@@H]2Cn3c(ccc(-c4ccncc4)c3=O)[C@H]1N2C(=O)C1CCCC1	/	1	/	/	/	/
CCN(CC)c1ccc(/C=C/[N+](=O)[O-])cc1	7	-21	8	7	-4	-60
CN1C(=O)NC(=O)C(N=Nc2ccc(Cl)cc2)C1=O (stereo unspecified)	/	47*	5	4	2	-3
NC(N)=Nc1ccc2[nH]c3c(c2c1)C[C@@]1(O)[C@H]2Cc4ccc(O)c5c4[C@@]1(CCN2CC1CC1)[C@H]3O5	60*	/	-5	/	-3	0
CN(C)[C@@H]1C(=O)C(C(N)=O)=C(O)[C@@]2(O)C(=O)C3=C(O)c4c(O)cccc4[C@@](C)(O)[C@H]3[C@H](O)[C@@H]12	-2	69*	0	/	124*	-2
CCN(CC)c1ccc(N=Cc2c(O)n(-c3ccccc3C)c(=O)[nH]c2=O)cc1	1	/	7	1	1	-5
O=C1NC(=O)N(c2cccc(Cl)c2)C(=O)/C1=C\c1ccc(Sc2nc3ccccc3[nH]2)o1	/	70*	1	71*	5	-8

Bioassay records as filed in PubChem BioAssay.
